Test results as given in the supplement of paper PMC12669032.
“And” between values parts separate entries of the source, which are not always exact repeats. Equal entries are not always repeated. Unmarked numbers belong to inactive results.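 The calls were made as follows: active = AUC reduced over 20% with Padj below 0.05 in at least 2 of 3 replicates; inactive = otherwise.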

Key:
Experiment in all cases: growth AUC relative to DMSO control (median of replicates) (fraction); higher = more growth (less inhibition), active = hit call of the paper
Conditions in all cases: 20 µM; 24 h
Coprococcus comes = system: Coprococcus comes
Method in brief: (§1)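 Starting at OD600 0.05, gut bacterial monocultures in mGAM were grown anaerobically at 37 °C with 20 µM compound (1% DMSO) under pierced gas-permeable seals. OD600 was read every hour for 24 h, and the lowest OD of each curve was set to 0. Area under the growth curve was normalised to the plate median of solvent-only wells, or to row and column medians on the industrial chemical plate, and the median of three biological replicates grown on separate days is given.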

Escherichia coli ED1a = system: Escherichia coli ED1a
Method in brief: as §1

Escherichia coli IAI1 = system: Escherichia coli IAI1
Method in brief: as §1

Eubacterium rectale = system: Eubacterium rectale
Method in brief: as §1

[1] = system: Fusobacterium nucleatum subsp. animalis
Method in brief: as §1

Lactobacillus gasseri = system: Lactobacillus gasseri
Method in brief: as §1

Lactobacillus paracasei = system: Lactobacillus paracasei
Method in brief: as §1

Odoribacter splanchnicus = system: Odoribacter splanchnicus
Method in brief: as §1

[2] = system: Parabacteroides distasonis
Method in brief: as §1

Parabacteroides merdae = system: Parabacteroides merdae
Method in brief: as §1

Row | Compound | growth AUC (Coprococcus comes) | growth AUC (Escherichia coli ED1a) | growth AUC (Escherichia coli IAI1) | growth AUC (Eubacterium rectale) | growth AUC [1] | growth AUC (Lactobacillus gasseri) | growth AUC (Lactobacillus paracasei) | growth AUC (Odoribacter splanchnicus) | growth AUC [2] | growth AUC (Parabacteroides merdae)
1 | CCCCCCCCCc1ccc(O)cc1 | 0.989 | 0.998 | 1.01 | 0.968 | 0.989 | 0.904 | 1.01 | 0.841 | 0.885 | 0.971
2 | CCOP(=S)(OCC)Oc1cc(Cl)c(Br)cc1Cl | 0.976 | 1.02 | 0.992 | 1.05 | 1.08 | 0.868 | 1 | 0.968 | 0.891 | 0.962
3 | CCOCCN(C(=O)CCl)C(=C(C)C)c1ccccc1 | 0.999 | 0.98 | 0.976 | 0.982 | 0.986 | 0.935 | 1.01 | 0.978 | 0.955 | 1
4 | O=c1[nH]c2c(c(=O)n1C1CCCCC1)CCC2 | 0.945 | 0.99 | 0.987 | 0.899 | 0.834 | 0.923 | 1.02 | 0.98 | 0.999 | 0.973
5 | COC(=O)/C=C(/C)OP(=O)(OC)OC | 1.02 and 1.04 | 1.01 and 1.05 | 0.997 and 1.04 | 1.03 and 1.05 | 1.03 and 1.22 | 0.973 and 1.01 | 0.956 and 1.04 | 1.09 and 0.835 | 0.972 and 0.999 | 1 and 1.05
6 | COP(=S)(OC)Oc1ccc(Sc2ccc(OP(=S)(OC)OC)cc2)cc1 | 1.03 | 1.05 | 1.01 | 1.01 | 1.09 | 1.03 | 0.973 | 1.13 | 1.01 | 1.05
7 | CCOC(=O)C(SP(=S)(OC)OC)c1ccccc1 (stereo not given) | 1.02 | 0.991 | 0.976 | 0.821 | 0.904 | 1.05 | 1.02 | 0.958 | 0.746 (active) | 0.958
8 | CCNC(=O)NC(=O)/C(C#N)=N/OC | 1.05 | 1.04 | 1.02 | 0.919 | 1.2 | 1.06 | 0.94 | 1.02 | 1.04 | 1.01
9 | ClC1=C(Cl)C2(Cl)C3C4C=CC(C4)C3C1(Cl)C2(Cl)Cl (stereo not given) | 1.02 | 0.996 | 1.02 | 0.986 | 1 | 0.955 | 0.997 | 1.05 | 1.05 | 1.02
10 | COCC(=O)N(c1c(C)cccc1C)C(C)C(=O)OC (stereo not given) | 1.02 | 0.989 | 1.01 | 1.04 | 1.09 | 1.09 | 0.987 | 1.04 | 1.05 | 1.05
11 | Cc1cc(C)c(C2=C(OC(=O)CC(C)(C)C)C3(CCCC3)OC2=O)c(C)c1 | 0.974 | 1.02 | 1.03 | 1.04 | 1.09 | 0.918 | 1.14 | 0.978 | 0.772 (active) | 1.04
12 | CO/C=C(/C(=O)OC)c1ccccc1COc1cccc(C(F)(F)F)n1 | 0.993 | 0.989 | 0.997 | 0.937 | 0.948 | 0.975 | 1.02 | 0.964 | 0.558 (active) | 0.924
13 | Clc1ccc(C(c2ccc(Cl)cc2)C(Cl)(Cl)Cl)cc1 | 0.964 | 0.963 | 0.979 | 0.878 | 0.916 | 0.487 | 0.908 | 0.709 | 0.258 (active) | 0.69 (active)
14 | Oc1cccc2cccnc12 | 0.928 | 0.987 | 0.982 | 0.904 | 1.04 | 1.08 | 0.942 | 1.02 | 1 | 0.993
15 | C=CCC1=C(C)C(OC(=O)C2C(C=C(C)C)C2(C)C)CC1=O (mixture of isomers) | 0.963 | 0.968 | 1.01 | 1.09 | 1.01 | 0.818 | 0.943 | 1.01 | 0.771 | 0.955
16 | COP(=O)(OC)OC(Br)C(Cl)(Cl)Br (stereo not given) | 0.976 | 0.991 | 1.02 | 0.915 | 0.973 | 1.02 | 1.01 | 0.937 | 1.06 | 1.01
17 | COC[C@H](C)N(C(=O)CCl)c1c(C)csc1C | 1 | 0.985 | 0.981 | 1.17 | 0.988 | 0.922 | 0.95 | 0.976 | 0.963 | 0.956
18 | Oc1ccc(C(c2ccc(O)cc2)(C(F)(F)F)C(F)(F)F)cc1 | 1.06 | 0.969 | 1 | 0.792 (active) | 0.595 (active) | 0.577 | 0.727 | 0.0871 (active) | 0.0433 (active) | 0.515 (active)
19 | CNC(=O)Oc1ccccc1C(C)C | 1.04 | 1.01 | 1.02 | 1.07 | 1.07 | 1.04 | 0.861 | 1.03 | 0.998 | 1.03
